Compound activity as filed in PubChem BioAssay.
Hits are enriched below; roughly 6.1% of the tested compounds scored in any of these assays.
D1 agonist – Allosteric Agonists of the Human D1 Dopamine Receptor: qHTS; D(1A) dopamine receptor (Homo sapiens), P21728; HEK293 T-REx D1 cells, calcium flux, agonist mode; activation, % at 2 µM; actives 1% (n = 360,000); AID 504660, 2011; in the data active means activation above about 30%; further: 0% is about no effect
Target sequence (P21728 whole entry, looked up): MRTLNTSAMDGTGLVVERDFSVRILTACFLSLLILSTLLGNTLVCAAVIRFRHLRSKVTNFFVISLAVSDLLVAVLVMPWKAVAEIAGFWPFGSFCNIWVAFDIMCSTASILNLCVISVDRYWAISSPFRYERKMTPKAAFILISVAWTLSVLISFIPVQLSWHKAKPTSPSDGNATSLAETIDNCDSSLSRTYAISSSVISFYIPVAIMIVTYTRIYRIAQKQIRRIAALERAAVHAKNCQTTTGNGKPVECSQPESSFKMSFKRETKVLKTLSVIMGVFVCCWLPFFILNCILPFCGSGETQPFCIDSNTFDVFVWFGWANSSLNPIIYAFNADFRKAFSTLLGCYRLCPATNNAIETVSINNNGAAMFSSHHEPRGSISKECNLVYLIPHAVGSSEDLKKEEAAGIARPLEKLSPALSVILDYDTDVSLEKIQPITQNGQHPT
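Inducible HEK293 T-REx D1 cells, force-coupled to calcium signalling, were plated at 4000 cells/well with tetracycline and held overnight at 30 C. After no-wash calcium dye loading, compound-evoked calcium rise over 180 s flagged agonists.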
DRD3 antagonist – qHTS of D3 Dopamine Receptor Antagonist: qHTS; D(3) dopamine receptor (Homo sapiens), P35462; D3R cells, DiscoveRx beta-arrestin luminescence, antagonist mode; hits give low values; max response, negative = inhibition, %; actives 2.5% (n = 360,000); AID 652054, 2013; in the data active means max response below about -50%; inconclusive means no clear call, values can overlap the other calls; further: on the % scale 0 is the no-effect control and ±100 the full control effect
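Cells plated overnight at 1500 cells/well, then exposed to library compounds with dopamine controls for 90 minutes at 37 degrees C. DiscoveRx reagent added for 30–60 minutes at room temperature; luminescence read, quantitative HTS format.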
D1 antagonist – Antagonist of Human D 1 Dopamine Receptor: qHTS; actives 3.2% (n = 360,000); activity change, negative = inhibition, % at 10 µM; HEK293 TREx D1 cells, calcium flux, dopamine EC80; hits give low values; AID 504652, 2011; in the data active means activity change below about -30%; further: on the % scale 0 is the no-effect control and ±100 the full control effect
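Calcium flux readout: force-coupled, inducible Hek293 Trex D1 line, cells induced overnight at 30 C with tetracycline, dye-loaded 30–90 min at RT. Antagonism scored against EC80 dopamine challenge given 180 s after compound.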
D1 potentiator – Potentiators of Human D1 Dopamine Receptor: qHTS | potentiation, % at 10 µM | actives 0.036% (n = 360,000) | D(1A) dopamine receptor (Homo sapiens), P21728 | HEK293 TREx D1 cells, calcium flux, dopamine EC20 potentiation; in the data active means potentiation above about 30%; further: 0% is about no effect
DRD3 agonist – qHTS of D3 Dopamine Receptor Agonist: qHTS; D(3) dopamine receptor (Homo sapiens), P35462; D3R DiscoveRx beta-arrestin cells, luminescence, 90 min; max activation, %; actives 0.58% (n = 410,000); AID 652048, 2013; in the data active means max activation above about 30%; further: 0% is about no effect
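Agonist mode: compounds and dopamine controls were applied to plated cells for 90 min at 37 degrees C after an overnight attachment at 1500 cells/well. Luminescent read-out followed 30 - 60 minutes at room temperature with DiscoveRx detection reagent.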
Starred values were filed as active, the others as inactive; ? = inconclusive; nt = not tested or not shown; ! = not active in a repeat.

SMILES | D1 agonist | DRD3 antagonist | D1 antagonist | D1 potentiator | DRD3 agonist
CCCCc1ccc(NC(=O)OC)cc1 | 82* | 11 | -29 | -8 | 4
CC1CCc2c(sc(NC(=O)CN3CCN(C(=O)c4ccco4)CC3)c2C#N)C1 (centres undefined) | 6 | 6 | -31* | -4 | 6
COc1cccc(CNC(=O)c2ccc(Cl)c(S(=O)(=O)N3CCOCC3)c2)c1 | 2 | 1 | -34* | -11 | 2
CC(C)CCC[C@@H](C)[C@H]1CC[C@H]2[C@@H]3CC[C@@H]4C[C@H](O)CC[C@]4(C)[C@H]3CC[C@]12C | nt | nt | nt | nt | 5
CCOC(=O)N1CCC(NCCNC(=O)c2ccccc2)CC1 | 2 | -73* | -6 | -8 | -2
CC(C)(C)OC(=O)C[C@H]1C/C=C\C[C@@H](CC(=O)NCCO)C(=O)NC[C@H](c2ccccc2)OC1=O | nt | 29 | nt | nt | 17
O=C(O)C(=O)Nc1cccc(-c2nn[nH]n2)c1 | nt | nt | nt | nt | -27
Cc1cccc(N2CCN(CCCNC(=O)Cn3ncc4c([nH]c5ccccc54)c3=O)CC2C)c1 (centres undefined) | -1 | nt | -10 | -1 | -15
CCOc1ccc(NCc2nnc(SCC(=O)Nc3nc(-c4ccccc4)cs3)n2-c2ccccc2)cc1 | 0 | 1 | 22 | 2 | -4
O=C(NCc1ccc2c(c1)OCO2)Nc1cccc(Cl)c1 | 14 | 1 | -41* | -10 | -2
CCOc1ccccc1NC(=S)NC(=O)CCCOc1ccc(Cl)cc1Cl | 5 | -109* | -6 | 7 | -6
CCCc1cc(=O)oc2c3c(cc(OCC(=O)NCCN4CCOCC4)c12)OC(C)(C)CC3 | -1 | -56* | -7 | -2 | -48
FC(F)(F)c1ccccc1Cc1c(-c2ccc(Cl)cc2)nc2ccc(Cl)cn12 | nt | 26 | nt | nt | 3
Cc1ccc(CSCc2ccc(C(=O)NCCc3ccc(Cl)cc3)o2)cc1 | 25 | nt | -41* | -3 | -1
O=C(Nc1ccc(N2CCOCC2)c(Cl)c1)c1cccnc1 | 1 | -5 | 2 | -5 | -6
COc1cccc2c1C(=O)c1c(O)c3c(c(O)c1C2=O)C[C@@](O)(C(=O)CO)C[C@@H]3O[C@H]1C[C@H](N)[C@H](O)[C@H](C)O1 | 34* | -15 | -7 | -4 | -7
Cc1cccc(C(=O)OCC(=O)NC(=O)NC2CCCCC2)c1 | nt | -117* | nt | nt | 3
Cc1cc(C)c(S(=O)(=O)Nc2cc(SCC(=O)O)c(O)c3ccccc23)cc1C | 5 | -54* | 8 | 5 | -10
CN(C(=O)COC(=O)c1ccc([N+](=O)[O-])cc1)c1ccccc1 | 0 | 2 | -8 | -1 | 4
Cc1ccc(C2=CC(=O)C[C@H](c3ccc4c(c3)OCO4)C2)cc1 | 0 | -7 | nt | -1 | -9
CCCN1C(=O)S/C(=C\c2ccc(N3CCOCC3)cc2C)C1=O | 5 | nt | -3 | -6 | nt
COc1ccc(NC(=O)CN2CCC(C(=O)c3ccc(F)cc3)CC2)c(OC)c1 | 14 | -73* | 1 | -13 | -17
CCN(CC)CCOC(=O)c1ccc(N)cc1Cl | nt | nt | nt | nt | -9
O=C(COC(=O)CCC(=O)c1ccc(F)cc1)NCc1ccco1 | 0 | -7 | -32* | -8 | -4
CCCNC(=O)c1nnsc1S(=O)(=O)c1ccc(Cl)cc1 | 0 | -85* | -39* | -7 | -23
SMILES | D1 agonist | DRD3 antagonist | D1 antagonist | D1 potentiator | DRD3 agonist
Cc1cccc(C)c1NC(=O)CNC(=O)c1ccc2c(c1)NC(=O)CS2 | nt | -7 | nt | nt | 4
COc1cc(C(=O)NC(C)c2cccc3ccccc23)cc(OC)c1OC (centres undefined) | 4 | 5 | -8 | -7 | 0
c1ccc(CN2CCN(Cc3c[nH]c4ccccc34)CC2)cc1 | 14 | -60* | -16 | -17 | -46
O=C(COC(=O)CNC(=O)c1ccc(Cl)cc1Cl)NNC(=O)c1ccccc1 | 0 | -21 | -17 | -15 | -6
COc1ccc(OCC(=O)NNC(=O)c2cc3ccccc3o2)cc1 | 0 | 15 | -31* | -7 | 3
CCCCOc1ccc(Br)cc1CSC(=N)N | 62* | -20 | -4 | -5 | -16
S=C(Nc1cccnc1)NC1CC2CCC1C2 (centres undefined) | 18 | 3 | -34* | -3 | 14
Cc1cc(/C=N/NC(N)=S)c(O)c(/C=N/NC(N)=S)c1 | 277* | 0 | 1 | 2 | 3
N=C(N=C(N)N)N1CCc2ccccc21 | 1 | -14 | -37* | -7 | -6
CN(CCCNC(=O)c1ccc(/C=N/O)nc1)CCCN(C)Cc1ccccc1 | 3 | -28 | -5 | -5 | -9
COc1ccc(C2CCCN2C(=S)Nc2ccc(C)cc2C)cc1OC (centres undefined) | 2 | -4 | -38* | -3 | -1
CCOCCCNC(=O)C(=O)Nc1c2c(nn1-c1ccccc1)CSC2 | 0 | nt | nt | -2 | -9
Cc1ccccc1N/C(SCc1ccc(Cl)cc1)=C(/C#N)C(=O)NCc1ccco1 | 13 | -17 | -17 | -8 | -18
CC(C)n1nc(-c2cc3cc(O)ccc3[nH]2)c2c(N)ncnc21 | nt | nt | nt | nt | -12
Nc1cc(C(=O)N2CCN(c3cccc(Cl)c3)CC2)ccc1N1CC2CC(C1)c1cccc(=O)n1C2 (centres undefined) | nt | 6 | nt | nt | -5
CCCCCc1cc(=O)oc2c(C(CCN3CCN(c4ccccc4)CC3)c3ccc(N(C)C)cc3)c(OC)cc(OC)c12 (centres undefined) | 3 | -52* | -27 | -5 | -45
COc1ccc(C(CNC(=O)c2ccc(C)o2)N2CCOCC2)cc1 (centres undefined) | 0 | 0 | 1 | 1 | -6
COc1cc2ccccc2cc1C(=O)N1CCCCC1 | 0 | 7 | -1 | 6 | 3
CN(Cc1ccccc1)C(=O)[C@@H]1CCCN1C(=O)[C@@H]1CCCN1C(=O)c1cccc2ccccc12 | nt | -50* | nt | nt | -5
O=C(C=Cc1ccc2c(c1)OCO2)OCC=Cc1ccc2c(c1)OCO2 | nt | 11 | nt | nt | 6
CCC1CCCCN1S(=O)(=O)c1ccc(C(=O)Nc2nnc(-c3cccs3)o2)cc1 (centres undefined) | 3 | -75* | -2 | 3 | -1
